# Test results published in the supplement of paper PMC4022240.
# ± gives the standard deviation.
# T1: HaloTag-ATRX ADD domain (163-292)
# T1 chain: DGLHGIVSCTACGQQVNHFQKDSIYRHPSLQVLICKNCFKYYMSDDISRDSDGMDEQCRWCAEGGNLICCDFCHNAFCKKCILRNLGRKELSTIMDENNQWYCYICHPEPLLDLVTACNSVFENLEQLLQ
# B1: H4 38-50 A R R G G V Kme R I S G L I (peptide)
# chain: ARRGGVKRISGLI
# B2: H4 38-50 A R R G G V Kme Rme I S G L I (peptide)
# chain: ARRGGVKRISGLI
# B3: H4 38-50 A R R G G V Kme2 Rcit I S G L I (peptide)
# chain: ARRGGVKRISGLI
# B4: H4 38-50 A R R G G V Kme3 R I S G L I (peptide)
# chain: ARRGGVKRISGLI
# B5: H4 38-50 A R R G G V Kac Rme I S G L I (peptide)
# chain: ARRGGVKRISGLI
# B6: H4 38-50 A R R G G V K R I S G L I (peptide)
# chain: ARRGGVKRISGLI
# B7: H4 16-28 K R H R K V L Rcit D N I Q G (peptide)
# chain: KRHRKVLRDNIQG
# B8: H4 38-50 A R R G G V Kme3 Rcit I S G L I (peptide)
# chain: ARRGGVKRISGLI
# B9: H4 16-28 K R H Rme2s K V L R D N I Q G (peptide)
# chain: KRHRKVLRDNIQG
# B10: H4 38-50 A R R G G V Kme Rcit I S G L I (peptide)
# chain: ARRGGVKRISGLI
# What was measured:
# Experiment in all cases: peptide microarray binding signal (635 nm), min-max normalized on array (fraction of array maximum); higher = stronger binding
# [1] = target: T1, HaloTag-ATRX ADD domain (163-292)
# Outline: (§1)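 Binding signal is the mean intensity of triplicate spots, min-max scaled within each library. Histone 13-mer peptide–cellulose conjugates were spotted in triplicate on nitrocellulose with a Cy3 tracer and blocked overnight at 4°C. Probing lasted 1 h at 4°C, either with biotin-labelled HaloTag reader fusions (10 nM to 1 μM) and streptavidin-Alexa Fluor 647 or with rabbit histone antibodies (1:10,000 to 1:2,000) and anti-rabbit Alexa 647. An Axon GenePix 4000B read signal at 635 nm and misprints at 532 nm.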
# [2] = target: HaloTag-ING2 PHD (mouse Ing2 200-280)
# Outline: as §1
# [3] = target: anti-H3K4me3 antibody ab8580
# Outline: as §1
# [4] = target: anti-H3K9me3 antibody ab8898
# Outline: as §1
# [5] = peptide region: H4 38-50, peptide modifications: H4K44me1, binder concentration: 1:2,000 dilution
# [6] = peptide region: H4 38-50, peptide modifications: H4K44me1, binder concentration: 1:10,000 dilution
# [7] = peptide region: H4 38-50, peptide modifications: H4K44me1 H4R45me1, binder concentration: 1:2,000 dilution
# [8] = peptide region: H4 38-50, peptide modifications: H4K44me1 H4R45me1, binder concentration: 1:10,000 dilution
# [9] = peptide region: H4 38-50, peptide modifications: H4K44me2 H4R45cit, binder concentration: 1:2,000 dilution
# [10] = peptide region: H4 38-50, peptide modifications: H4K44me2 H4R45cit, binder concentration: 1:10,000 dilution
# [11] = peptide region: H4 38-50, peptide modifications: H4K44me3, binder concentration: 1:2,000 dilution
# [12] = peptide region: H4 38-50, peptide modifications: H4K44me3, binder concentration: 1:10,000 dilution
# [13] = peptide region: H4 38-50, peptide modifications: H4K44ac H4R45me1, binder concentration: 1:2,000 dilution
# [14] = peptide region: H4 38-50, peptide modifications: H4K44ac H4R45me1, binder concentration: 1:10,000 dilution
# [15] = peptide region: H4 38-50, binder concentration: 1:2,000 dilution
# [16] = peptide region: H4 38-50, binder concentration: 1:10,000 dilution
# [17] = peptide region: H4 16-28, peptide modifications: H4R23cit, binder concentration: 1:2,000 dilution
# [18] = peptide region: H4 16-28, peptide modifications: H4R23cit, binder concentration: 1:10,000 dilution
# [19] = peptide region: H4 38-50, peptide modifications: H4K44me3 H4R45cit, binder concentration: 1:2,000 dilution
# [20] = peptide region: H4 38-50, peptide modifications: H4K44me3 H4R45cit, binder concentration: 1:10,000 dilution
# [21] = peptide region: H4 16-28, peptide modifications: H4R19me2s, binder concentration: 1:2,000 dilution
# [22] = peptide region: H4 38-50, peptide modifications: H4K44me1 H4R45cit, binder concentration: 1:2,000 dilution
# [23] = peptide region: H4 38-50, peptide modifications: H4K44me1 H4R45cit, binder concentration: 1:10,000 dilution
binder,measurement,setting,value
B1,peptide microarray binding signal,"[1]; peptide region: H4 38-50, peptide modifications: H4K44me1, binder concentration: 50 nM",0.00765 ± 0.00015
same,peptide microarray binding signal,"[1]; peptide region: H4 38-50, peptide modifications: H4K44me1, binder concentration: 500 nM",0.0147 ± 0.0013
same,peptide microarray binding signal,"[2]; peptide region: H4 38-50, peptide modifications: H4K44me1, binder concentration: 10 nM",0.01074 ± 8.4e-05
same,peptide microarray binding signal,"[2]; peptide region: H4 38-50, peptide modifications: H4K44me1, binder concentration: 100 nM",0.0234 ± 0.0011
same,peptide microarray binding signal,[3]; [5],0.00691 ± 0.00072
same,peptide microarray binding signal,[3]; [6],0.00719 ± 0.00029
same,peptide microarray binding signal,[4]; [5],0.00751 ± 0.0003
same,peptide microarray binding signal,[4]; [6],0.00703 ± 0.0019
B2,peptide microarray binding signal,"[1]; peptide region: H4 38-50, peptide modifications: H4K44me1 H4R45me1, binder concentration: 50 nM",0.0377 ± 0.00093
same,peptide microarray binding signal,"[1]; peptide region: H4 38-50, peptide modifications: H4K44me1 H4R45me1, binder concentration: 500 nM",0.0199 ± 0.00027
same,peptide microarray binding signal,"[2]; peptide region: H4 38-50, peptide modifications: H4K44me1 H4R45me1, binder concentration: 10 nM",0.0751 ± 0.0022
same,peptide microarray binding signal,"[2]; peptide region: H4 38-50, peptide modifications: H4K44me1 H4R45me1, binder concentration: 100 nM",0.031 ± 0.0006
same,peptide microarray binding signal,[3]; [7],0.00727 ± 0.00021
same,peptide microarray binding signal,[3]; [8],0.02163 ± 0.00021
same,peptide microarray binding signal,[4]; [7],0.0055 ± 9.8e-05
same,peptide microarray binding signal,[4]; [8],0.02058 ± 0.00019
B3,peptide microarray binding signal,"[1]; peptide region: H4 38-50, peptide modifications: H4K44me2 H4R45cit, binder concentration: 50 nM",0.00389 ± 6.7e-05
same,peptide microarray binding signal,"[1]; peptide region: H4 38-50, peptide modifications: H4K44me2 H4R45cit, binder concentration: 500 nM",0.00743
same,peptide microarray binding signal,"[2]; peptide region: H4 38-50, peptide modifications: H4K44me2 H4R45cit, binder concentration: 10 nM",0.007102 ± 3.2e-05
same,peptide microarray binding signal,"[2]; peptide region: H4 38-50, peptide modifications: H4K44me2 H4R45cit, binder concentration: 100 nM",0.0109 ± 0.00033
same,peptide microarray binding signal,[3]; [9],0.00136 ± 0.00012
same,peptide microarray binding signal,[3]; [10],0.00177 ± 2.9e-05
same,peptide microarray binding signal,[4]; [9],0.00104 ± 2.9e-05
same,peptide microarray binding signal,[4]; [10],0.0011 ± 2.9e-05
B4,peptide microarray binding signal,"[1]; peptide region: H4 38-50, peptide modifications: H4K44me3, binder concentration: 50 nM",0.00367 ± 6.4e-05
same,peptide microarray binding signal,"[1]; peptide region: H4 38-50, peptide modifications: H4K44me3, binder concentration: 500 nM",0.00671 ± 0.00031
same,peptide microarray binding signal,"[2]; peptide region: H4 38-50, peptide modifications: H4K44me3, binder concentration: 10 nM",0.00859 ± 9.7e-05
same,peptide microarray binding signal,"[2]; peptide region: H4 38-50, peptide modifications: H4K44me3, binder concentration: 100 nM",0.0129 ± 0.00014
same,peptide microarray binding signal,[3]; [11],0.00104 ± 4.6e-05
same,peptide microarray binding signal,[3]; [12],0.0016 ± 2.7e-05
same,peptide microarray binding signal,[4]; [11],0.0011 ± 0.0001
same,peptide microarray binding signal,[4]; [12],0.00161 ± 5.6e-05
B5,peptide microarray binding signal,"[1]; peptide region: H4 38-50, peptide modifications: H4K44ac H4R45me1, binder concentration: 50 nM",0.0131 ± 0.00062
same,peptide microarray binding signal,"[1]; peptide region: H4 38-50, peptide modifications: H4K44ac H4R45me1, binder concentration: 500 nM",0.01695 ± 5.7e-05
same,peptide microarray binding signal,"[2]; peptide region: H4 38-50, peptide modifications: H4K44ac H4R45me1, binder concentration: 10 nM",0.0235 ± 0.0022
same,peptide microarray binding signal,"[2]; peptide region: H4 38-50, peptide modifications: H4K44ac H4R45me1, binder concentration: 100 nM",0.048 ± 0.0095
same,peptide microarray binding signal,[3]; [13],0.00338 ± 0.00048
same,peptide microarray binding signal,[3]; [14],0.00685 ± 0.0005
same,peptide microarray binding signal,[4]; [13],0.00296 ± 0.00039
same,peptide microarray binding signal,[4]; [14],0.00306 ± 4.5e-05
B6,peptide microarray binding signal,"[1]; peptide region: H4 38-50, binder concentration: 50 nM",0.00398 ± 0.00022
same,peptide microarray binding signal,"[1]; peptide region: H4 38-50, binder concentration: 500 nM",0.00614 ± 6.4e-05
same,peptide microarray binding signal,"[2]; peptide region: H4 38-50, binder concentration: 10 nM",0.003641 ± 3.4e-05
same,peptide microarray binding signal,"[2]; peptide region: H4 38-50, binder concentration: 100 nM",0.0105 ± 0.00039
same,peptide microarray binding signal,[3]; [15],0.000434 ± 8.7e-06
same,peptide microarray binding signal,[3]; [16],0.000913
same,peptide microarray binding signal,[4]; [15],0.000151 ± 1.6e-06
same,peptide microarray binding signal,[4]; [16],0.000634 ± 1.2e-05
B7,peptide microarray binding signal,"[1]; peptide region: H4 16-28, peptide modifications: H4R23cit, binder concentration: 50 nM",0.00241 ± 3.7e-05
same,peptide microarray binding signal,"[1]; peptide region: H4 16-28, peptide modifications: H4R23cit, binder concentration: 500 nM",0.00457 ± 0.00023
same,peptide microarray binding signal,"[2]; peptide region: H4 16-28, peptide modifications: H4R23cit, binder concentration: 10 nM",0.00597 ± 0.00064
same,peptide microarray binding signal,"[2]; peptide region: H4 16-28, peptide modifications: H4R23cit, binder concentration: 100 nM",0.00291 ± 0.00024
same,peptide microarray binding signal,[3]; [17],0.000925 ± 1.6e-05
same,peptide microarray binding signal,[3]; [18],0.002 ± 0.00019
same,peptide microarray binding signal,[4]; [17],0.000544 ± 6.6e-05
same,peptide microarray binding signal,[4]; [18],0.00115
B8,peptide microarray binding signal,"[1]; peptide region: H4 38-50, peptide modifications: H4K44me3 H4R45cit, binder concentration: 50 nM",0.0125 ± 0.00042
same,peptide microarray binding signal,"[1]; peptide region: H4 38-50, peptide modifications: H4K44me3 H4R45cit, binder concentration: 500 nM",0.0116 ± 0.0018
same,peptide microarray binding signal,"[2]; peptide region: H4 38-50, peptide modifications: H4K44me3 H4R45cit, binder concentration: 10 nM",0.00836 ± 0.00091
same,peptide microarray binding signal,"[2]; peptide region: H4 38-50, peptide modifications: H4K44me3 H4R45cit, binder concentration: 100 nM",0.00588 ± 0.0012
same,peptide microarray binding signal,[3]; [19],0.00387 ± 0.00082
same,peptide microarray binding signal,[3]; [20],0.00502 ± 0.00084
same,peptide microarray binding signal,[4]; [19],0.00444 ± 0.00077
same,peptide microarray binding signal,[4]; [20],0.00467 ± 0.00024
B9,peptide microarray binding signal,"[1]; peptide region: H4 16-28, peptide modifications: H4R19me2s, binder concentration: 500 nM",0.000524 ± 1.4e-05
same,peptide microarray binding signal,"[2]; peptide region: H4 16-28, peptide modifications: H4R19me2s, binder concentration: 100 nM",0
same,peptide microarray binding signal,[3]; [21],0.000491 ± 9.2e-05
same,peptide microarray binding signal,[4]; [21],3.02e-05 ± 3.4e-07
B10,peptide microarray binding signal,"[1]; peptide region: H4 38-50, peptide modifications: H4K44me1 H4R45cit, binder concentration: 50 nM",0.00502 ± 0.00054
same,peptide microarray binding signal,"[1]; peptide region: H4 38-50, peptide modifications: H4K44me1 H4R45cit, binder concentration: 500 nM",0.0041 ± 5.8e-05
same,peptide microarray binding signal,"[2]; peptide region: H4 38-50, peptide modifications: H4K44me1 H4R45cit, binder concentration: 10 nM",0.00603 ± 0.00023
same,peptide microarray binding signal,"[2]; peptide region: H4 38-50, peptide modifications: H4K44me1 H4R45cit, binder concentration: 100 nM",0.00652 ± 0.0007
same,peptide microarray binding signal,[3]; [22],0.00106 ± 0.00014
same,peptide microarray binding signal,[3]; [23],0.0016 ± 2.7e-05
same,peptide microarray binding signal,[4]; [22],0.00074 ± 1.7e-05
same,peptide microarray binding signal,[4]; [23],0.00133 ± 2.3e-05
